Assay outcomes deposited in PubChem by National Center for Advancing Translational Sciences (NCATS).
The list is not random: actives were taken first. Their share in the collection is about 2.3%.
TRPV1 potentiator = enhances activation of the human vanilloid receptor TRPV1 | Q8NER1 | TRPV1-expressing cells, Fluo-8 calcium influx, capsaicin EC20 potentiation | potentiation, % at 8.33 µM | actives 0.02% (n = 320,000); in the data active = potentiation above about 80%; inconclusive = between about 30% and that limit; note: 0% is about no effect
Target sequence (Q8NER1 whole entry, looked up): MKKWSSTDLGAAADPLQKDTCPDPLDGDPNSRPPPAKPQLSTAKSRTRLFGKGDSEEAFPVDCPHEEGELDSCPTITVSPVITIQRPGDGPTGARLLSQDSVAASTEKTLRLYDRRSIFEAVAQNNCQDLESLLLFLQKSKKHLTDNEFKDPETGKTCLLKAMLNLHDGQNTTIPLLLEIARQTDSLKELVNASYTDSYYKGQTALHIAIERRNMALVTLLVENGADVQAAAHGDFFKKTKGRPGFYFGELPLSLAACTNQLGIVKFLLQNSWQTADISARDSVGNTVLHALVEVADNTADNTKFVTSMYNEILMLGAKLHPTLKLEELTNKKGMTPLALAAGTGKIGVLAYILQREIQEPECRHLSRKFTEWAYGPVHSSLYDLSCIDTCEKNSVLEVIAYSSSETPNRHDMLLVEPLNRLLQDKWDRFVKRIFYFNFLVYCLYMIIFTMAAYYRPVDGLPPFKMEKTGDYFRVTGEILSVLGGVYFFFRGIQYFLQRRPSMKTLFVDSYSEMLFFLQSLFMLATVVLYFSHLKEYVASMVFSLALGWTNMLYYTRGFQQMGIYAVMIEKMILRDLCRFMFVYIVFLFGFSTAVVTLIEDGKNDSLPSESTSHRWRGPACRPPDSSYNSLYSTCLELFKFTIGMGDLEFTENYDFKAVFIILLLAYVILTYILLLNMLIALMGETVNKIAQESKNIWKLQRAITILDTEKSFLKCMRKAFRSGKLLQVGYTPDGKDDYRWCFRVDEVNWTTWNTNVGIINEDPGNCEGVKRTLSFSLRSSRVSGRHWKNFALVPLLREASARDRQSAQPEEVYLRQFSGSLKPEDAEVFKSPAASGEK
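TRPV1-expressing cells were cultured overnight at 35.5C and loaded with Fluo-8 calcium dye for 40 to 90 min at room temperature. After a 10 s baseline, compound was added and calcium influx was read kinetically for 3 min (ex 480/em 520 nm).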
TRPV1 agonist = activates the human vanilloid receptor TRPV1 | Q8NER1 | TRPV1-expressing cells, Fluo-8 calcium influx, agonist mode | activation, % at 8.33 µM | actives 0.19% (n = 320,000); in the data active = activation above about 80%; inconclusive = between about 30% and that limit; note: 0% is about no effect
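Fluo-8 calcium influx in TRPV1-expressing cells, kinetic read (ex 480/em 520 nm). Compound added and read 3 min for agonist activity, followed by capsaicin at EC20 final and 2 min further read for enhancement.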
FUS yeast rescue = suppressors of FUS proteinopathy in yeast; actives 0.24% (n = 390,000); Potency, µM (highest dose often 76.6 µM), hits mostly activators; S. cerevisiae FUS-expressing, growth rescue, OD600, 24 h;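 note: potency is the fitted concentration of half-maximal effect; plate controls were DMSO vehicle for no effect and reference control for full effect; nearly all actives have a fitted effect of over 55% in size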
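Yeast FUS proteinopathy model; galactose-induced FUS (2%), starting OD 0.005. Cpds in dilution series, 24hr, 30C, 99% humidity. Abs 600 nm growth. Pos ctrl CP55940 (top 92uM final); neg ctrl DMSO.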
ELG1 repair inh = inhibitors of ELG1-dependent DNA repair in HEK293T cells | actives 2.3% (n = 330,000) | HEK293T ELG1-luciferase reporter, luminescence, 16 h; DNA damage induced by 5-fluorouridine | Potency, µM (highest dose often 46.1 µM), for the others: top-dose activity change, negative = inhibition, usual class: inhibitors; note: potency is the fitted concentration of half-maximal effect; % is set by controls: 0 for no effect and ±100 for the full control effect; nearly all actives have a fitted effect of over 55% in size
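5-Fluorouridine DNA damage + compound/DMSO, 2,000 cells/well, 16 h, 37 °C/5% CO2. ONE-Glo, 30 min RT, luminescence. Readout = decrease in reporter signal.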
Giardia kill = kills Giardia lamblia. Giardia lamblia trophozoite viability. activity change, % at 7.66 µM, hits read low. actives 0.15% (n = 340,000); in the data active = activity change below about -80%; inconclusive = between about -30% and that limit;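 note: parasites exposed to compound for two days anaerobically before the ATP read; % is set by controls: 0 for no effect and ±100 for the full control effect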
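Media and compound were dispensed first, then trophozoites at 100 cells/well; plates sat 48 hrs at 37 deg C without oxygen before ATP luminescence reagent was added and read after 15-30 min at room temperature.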
ELG1 FLuc counter = luciferase inhibition in cell-free luciferin readout for ELG1 hits; shares compounds with ELG1 repair inh; cell-free firefly luciferase luminescence counter-screen, ViewLux; Potency, µM (titrated, usually from 46.1 µM), for the others: top-dose activity change, negative = inhibition, most hits filed as inhibitors; actives 3% (n = 350); AID 624247; note: potency is the fitted concentration of half-maximal effect; % is set by controls: 0 for no effect and ±100 for the full control effect
ELG1-Luc inh = human ELG1 repair inhibition, luciferase-tagged ELG1 confirmation; HEK293T ELG1-luciferase levels, luminescence; cells co-treated with 5-fluorouridine; actives 68% (n = 670); AID 624248; Potency, µM (highest dose often 46.1 µM), without a hit: at the top dose activity change, negative = inhibition, usual class: inhibitors; shares compounds with ELG1 repair inh; note: potency is the fitted concentration of half-maximal effect; % is set by controls: 0 for no effect and ±100 for the full control effect; nearly all actives have a fitted effect of over 55% in size
ELG1 MMS Luc = inhibits ELG1-dependent repair under MMS stimulation in HEK293T cells; shares compounds with ELG1 repair inh; actives 53% (n = 670); HEK293T luciferase-tagged ELG1 level, MMS stimulated; AID 624249; Potency, µM (series often up to 46.1 µM), for the others: top-dose activity change, negative = inhibition, actives largely listed as inhibitors; note: potency is the fitted concentration of half-maximal effect; % is set by controls: 0 for no effect and ±100 for the full control effect; nearly all actives have a fitted effect of over 60% in size
ELG1 5FU viab = confirmation of ELG1 repair inhibitors: viability with 5FU; 670 tested, under 10 active; AID 624250; shares compounds with ELG1 repair inh; cell viability with 5-FU, ELG1-dependent repair; Potency, µM (doses to about 46.1 µM), inactives show top-dose activity change, negative = viability loss, hits mostly cytotoxic;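 note: ELG1-luc HEK293T cells cotreated with 5-fluorouridine at 10 µM final; potency is the fitted concentration of half-maximal effect; viability measured 16 h after compound addition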
ELG1 MMS cell = confirmation of ELG1 repair inhibitors: viability with MMS | shares compounds with ELG1 repair inh | Cell viability with MMS, ELG1-dependent DNA repair | Potency, µM (top dose mostly 46.1 µM), inactives show at the top dose activity change, negative = viability loss, usual class: cytotoxic | actives 33% (n = 670) | AID 624251;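 note: ELG1-luc HEK293T cells co-treated with 10 µM MMS; potency is the fitted concentration of half-maximal effect; viability read 16 h after compound addition; % is set by controls: 0 for no effect and ±100 for the full control effect; nearly all actives have a fitted effect of over 60% in size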
ELG1 unstim viab = affects unstimulated cell viability, ELG1 hit counter-screen; AID 624252; shares compounds with ELG1 repair inh; cell viability counter-screen, unstimulated, luminescence; actives 8% (n = 900); Potency, µM (series often up to 45.9 µM), without a hit: at the top dose activity change, negative = loss of viability, hits mostly cytotoxic;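 note: potency is the fitted concentration of half-maximal effect; compound exposure lasted 16 hours before reading; % is set by controls: 0 for no effect and ±100 for the full control effect; nearly all actives have a fitted effect of over 55% in size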
FLuc biochem = counter-screen for ELG1 repair inhibitors: firefly luciferase inhibition. shares compounds with ELG1 repair inh. purified firefly luciferase, luminescence counter-screen. Potency, µM (top dose mostly 57.5 µM), for the others: at the highest dose activity, negative = inhibition, usual class: inhibitors. actives 10% (n = 350). AID 624253; note: potency is the fitted concentration of half-maximal effect; % is set by controls: 0 for no effect and ±100 for the full control effect
* hit, by the source's call; i = inactive; ? = inconclusive; nt = not tested or not shown. Unless noted, calls come from the whole dose curve; as a rule, active = well fitted curve in the direction sought with a large enough effect; inconclusive = small, poorly fitted or top-dose-only effect, or another doubt; inactive = no such curve, though single readings can be large; an effect the other way counts as inactive or inconclusive.

SMILES	TRPV1 potentiator	TRPV1 agonist	FUS yeast rescue	ELG1 repair inh	Giardia kill	ELG1-Luc inh	ELG1 MMS Luc	ELG1 5FU viab	ELG1 MMS cell	ELG1 unstim viab	others
COc1ccc(C(=O)NCC(c2ccc3c(c2)OCO3)N2CCOCC2)cc1OC (stereo not drawn)	nt	nt	i	nt	nt	nt	nt	nt	nt	nt
CCCOc1ccc(CNC(=O)C(NS(=O)(=O)c2cccs2)C(C)C)cc1 (stereo not drawn)	nt	nt	i	nt	nt	nt	nt	nt	nt	nt
COc1ccc(CNC(=O)c2cccc(S(=O)(=O)N3CCN(c4ccc(F)cc4)CC3)c2)cc1	22	1	i	3.3µM*	6	14µM*	16µM*	7%	13µM*	?
O=C(Nc1ccc(N2CCN(Cc3ccccc3F)CC2)cc1)c1ccc([N+](=O)[O-])o1	-17	4	i	2.6µM*	-96*	4µM*	4.4µM*	7%	6.3µM*	-18%
Cc1oc2c(C)c3oc(=O)c(CCC(=O)N4CCCCC4)c(C)c3cc2c1C	nt	nt	i	nt	nt	nt	nt	nt	nt	nt
CC(C)NC(=O)C1CCN(C(=O)c2cc3sccc3n2Cc2ccc(Cl)cc2)CC1	nt	nt	i	nt	nt	nt	nt	nt	nt	nt
Cc1ccc(S(=O)(=O)N2CCN(c3nc(-c4cccs4)nc4c3ncn4COC(=O)C(C)(C)C)CC2)cc1	nt	nt	nt	nt	-3	nt	nt	nt	nt	nt
CN(C)N=Nc1ccc(/C=C2\C=Cc3ccccc32)cc1	nt	nt	nt	nt	nt	nt	nt	nt	nt	-2%
CCn1c2ccccc2c2cc(NC(=O)COC(=O)c3cccc(F)c3F)ccc21	nt	nt	i	nt	nt	nt	nt	nt	nt	nt
CCCCNc1nc2c(c(=O)n(C)c(=O)n2C)n1CCC	26	-6	i	-5%	7	nt	nt	nt	nt	nt
Cc1cccc(N2CCN(C(=O)N3CCOCC3)CC2)c1C	-7	9	i	0%	-10	nt	nt	nt	nt	nt
O=C(Nc1nnc(C2CC2)o1)c1ccc(S(=O)(=O)N2CCCc3ccccc32)cc1	nt	nt	i	7.3µM*	?	nt	nt	nt	nt	nt
CC1(C)CC(=O)C2=C(C1)Nc1cc3c(cc1C2c1ccc2c(c1)OCO2)OCO3 (stereo not drawn)	-20	?	35µM*	11%	24	nt	nt	nt	nt	nt
COc1ccc2cc3c(N)nn(C(=O)c4ccccc4Cl)c3nc2c1	-10	-3	i	0.65µM*	5	0.79µM*	4µM*	7%	-1%	?	ELG1 FLuc counter=?;FLuc biochem=-9%
COc1cccc(C(=O)N2CCC2(C)C(=O)O)c1 (stereo not drawn)	nt	nt	i	nt	nt	nt	nt	nt	nt	nt
O=C(NCCc1ccccc1)c1cnc2sc(N3CCCCCC3)nn2c1=O	nt	nt	i	nt	nt	nt	nt	nt	nt	nt
CCOc1cccc(/C=N/Nc2nc(N3CCCC3)nc(N3CCCC3)n2)c1O	8	-4	i	?	2	nt	nt	nt	nt	nt
Cn1nnnc1SCCNCc1ccc(OCc2ccc(Cl)cc2)cc1	nt	nt	i	nt	nt	nt	nt	nt	nt	nt
Cc1ccc(NC(=O)CSc2nc(=O)n(CCN3CCOCC3)c3c2CCC3)cc1Cl	nt	nt	i	nt	nt	nt	nt	nt	nt	nt
Cc1ccccc1NS(=O)(=O)c1cc(C(=O)NCCSC2CCCCC2)ccc1C	?	-4	i	?	-11	nt	nt	nt	nt	nt
COCC(C)n1c(C)cc(C(=O)COC(=O)c2cc(=O)[nH]c3ccccc23)c1C (stereo not drawn)	nt	nt	nt	?	?	nt	nt	nt	nt	6%
COc1ccc(NC(=O)c2sc3ncnc(N4CCN(c5ccccn5)CC4)c3c2C)cc1Cl	9	0	i	2.6µM*	35	5.6µM*	13µM*	-7%	?	?	ELG1 FLuc counter=4%;FLuc biochem=-3%
C/C(=N\NC(=S)Nc1cc(S(=O)(=O)N2CCOCC2)ccc1Cl)c1ccc(N2CCOCC2)cc1	-5	2	i	?	-5	nt	nt	nt	nt	nt
CCCCC(=O)NC(c1ccccc1OC)c1ccc2cccnc2c1O (stereo not drawn)	-5	10	i	?	?	nt	nt	nt	nt	nt
C[C@H](CO)N1C[C@H](C)[C@@H](CN(C)C(=O)Nc2ccc(C(F)(F)F)cc2)Oc2c(NC(=O)Nc3ccccc3)cccc2C1=O	nt	nt	?	0.52µM*	11	6.3µM*	-13%	?	-7%	?	ELG1 FLuc counter=-11%;FLuc biochem=?
SMILES	TRPV1 potentiator	TRPV1 agonist	FUS yeast rescue	ELG1 repair inh	Giardia kill	ELG1-Luc inh	ELG1 MMS Luc	ELG1 5FU viab	ELG1 MMS cell	ELG1 unstim viab	others
Cn1c(=O)c2c([nH]c(=O)n2Cc2ccc(Cl)cc2Cl)n(C)c1=O	nt	nt	i	nt	nt	nt	nt	nt	nt	nt
C=CCN=C1N[C@@H](c2ccc(Br)cc2)C(C(=O)OC)=C(C)N1Cc1ccccc1	6	4	nt	nt	nt	nt	nt	nt	nt	nt
CCN(CC)S(=O)(=O)c1cccc(-c2nnc(SCC(N)=O)n2C)c1	-5	-6	i	6%	-16	nt	nt	nt	nt	nt
Cc1ccc(-c2csc(=Nc3cccnc3)n2CCCn2ccnc2)cc1C	8	-5	i	2.9µM*	-6	4µM*	6.3µM*	-3%	10µM*	22µM*	ELG1 FLuc counter=?;FLuc biochem=1%
CCCc1nnc(NC(=O)CCC(=O)N2CCN(Cc3ccc(OC)c(F)c3)CC2)s1	10	-3	i	4%	1	nt	nt	nt	nt	nt
CCCCn1c(N)c(N(CC)C(=O)c2ccc(-c3ccc(Cl)cc3)o2)c(=O)[nH]c1=O	-4	-1	i	10%	?	nt	nt	nt	nt	nt
COc1cccc(NC(=O)N(Cc2cc3cc(C)cc(C)c3[nH]c2=O)CC2COCCO2)c1 (stereo not drawn)	15	0	i	7.3µM*	23	nt	nt	nt	nt	nt
